Here are results for 51 compounds from PubChem BioAssay AID588342 (National Center for Advancing Translational Sciences (NCATS), 2011).

The campaign covered roughly 360,000 compounds. About 25,000 (6.9%) were called active. Roughly 9% stayed inconclusive and do not appear here. The full list was thinned out, with actives kept by preference. Values without a mark were called inactive. The call rests on the fitted dose curve; in most records, active means well fitted inhibition curve with a large enough effect; inconclusive means small, poorly fitted or top-dose-only effect; inactive means flat fitted curve, though single readings scatter.
Potency means the concentration at half of the fitted maximal effect.

In this assay the target is Luciferin 4-monooxygenase (Photinus pyralis) (UniProt P08659). Description: qHTS profiling assay for firefly luciferase inhibitor/activator using purifed enzyme and Km concentrations of substrates (counterscreen for miR-21 project). Further: nearly all actives have a fitted effect of over 55% in size.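 On activity change, negative = inhibition: plate controls were vehicle for no effect and reference inhibitor for full effect.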 The note with it: purified FLuc, luminescence inhibition; series mostly up to 57.5 µM; activity change, negative = inhibition: at the top concentration. The method, boiled down: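 Purified P. pyralis luciferase (10nM final) with 10uM D-luciferin and 10uM ATP (Km levels) in 50mM Tris acetate pH 7.5, 10mM Mg acetate, 0.01% Tween-20, 0.05% BSA; qHTS 6-point titration, ~60 µM downward; luminescence read.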
Chain of Luciferin 4-monooxygenase (Photinus pyralis) (P08659 whole entry, looked up): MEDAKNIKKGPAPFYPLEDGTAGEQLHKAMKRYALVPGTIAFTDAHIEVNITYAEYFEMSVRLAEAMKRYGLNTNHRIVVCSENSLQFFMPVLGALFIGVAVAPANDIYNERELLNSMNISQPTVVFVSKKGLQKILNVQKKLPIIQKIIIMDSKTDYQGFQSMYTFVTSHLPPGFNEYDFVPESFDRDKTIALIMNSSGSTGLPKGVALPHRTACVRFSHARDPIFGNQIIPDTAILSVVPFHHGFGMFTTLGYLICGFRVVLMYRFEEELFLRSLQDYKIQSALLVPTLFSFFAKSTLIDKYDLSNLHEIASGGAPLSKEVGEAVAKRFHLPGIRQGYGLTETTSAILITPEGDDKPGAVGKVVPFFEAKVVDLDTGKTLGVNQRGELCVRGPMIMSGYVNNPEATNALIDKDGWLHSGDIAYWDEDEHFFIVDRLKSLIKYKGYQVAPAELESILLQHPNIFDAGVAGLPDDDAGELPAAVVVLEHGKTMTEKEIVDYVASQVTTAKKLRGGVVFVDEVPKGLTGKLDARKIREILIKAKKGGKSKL
A general note: Quantitative high-throughput screening tests each substance at several concentrations.
On to `Cc1occc1C(=O)Nc1cccc(Cn2cccn2)c1`, for which the “activity change, negative = inhibition” value is 4.82%.
Turning to `Cc1ccc2oc(=O)c3cnn(CC(=O)N4CCCCCC4)c3c2c1`, the “activity change, negative = inhibition” value is -0.0331%.
For the compound `COc1ccc(-c2nn(-c3ccccc3)cc2/C=N/Nc2ccccn2)cc1OC`, the Potency is 10.7 µM (active).
Consider `CCOC(=O)c1c(NC(=O)/C(C#N)=C/c2ccccc2)sc2c1CCC2`, for which the “activity change, negative = inhibition” value is -1.39%.
`CC(C)(C)c1ccc(C(=O)Nc2ccc3c(c2)CCCN3C(=O)c2cccs2)cc1`: the “activity change, negative = inhibition” value is -13.7%.
Regarding `CC(NC(=O)C(=O)N/N=C/c1ccc(Cl)cc1)c1ccccc1` (stereo unspecified), the “activity change, negative = inhibition” value was -1.64%.
Regarding `COc1ccccc1NC(=O)CSC1=Nc2ccccc2C2=NC(CC(=O)NCc3cccs3)C(=O)N12` (stereo unspecified), the “activity change, negative = inhibition” value is 4.48%.
Regarding `CCc1ccc(CNC(=O)C2CCCN(c3nc4ccccc4o3)C2)cc1` (stereo unspecified), the “activity change, negative = inhibition” value is 3.01%.
Turning to `CCCn1c(C(O)c2ccc(OCC)cc2)nc2ccccc21` (stereo unspecified), the “activity change, negative = inhibition” value was 4.37%.
On to `Cc1ccc(NC(=O)CSc2nc3c([nH]c4ccccc43)c(=O)n2-c2ccccc2)c(C)c1`, for which the “activity change, negative = inhibition” value was -2.12%.
With `CC(=O)N/C(=C\c1ccc(F)cc1)C(=O)NC(Cc1ccccc1)C(=O)O` (stereo unspecified), the “activity change, negative = inhibition” value was 0.397%.
Regarding `O=C(NC1CC(=O)N(c2ccc(F)cc2)C1)c1cccs1` (stereo unspecified), the “activity change, negative = inhibition” value was -0.832%.
Same read-out and setting: the result for `Cc1ccc(OCC(=O)Nn2cnc3ccccc32)cc1` reads 5.06%.
`Cc1nc2ccc(C(=O)N3CCN(c4ccccc4)CC3)cc2s1`: the “activity change, negative = inhibition” value is 0.986%.
Regarding `CCCCNC(=O)C1CCCN(c2nnc(C)c3c(C)n(-c4ccc(Cl)cc4)nc23)C1` (stereo unspecified), the “activity change, negative = inhibition” value is -6.66%.
Still for that read-out and setting: the result for `CC(C)(C)OC(=O)Nc1ccc([C@@H](NC(=O)OC(C)(C)C)C(=O)OC(C)(C)C)cc1` reads 2.72%.
Consider `CCOc1ccc(-c2nnc(-c3ccco3)o2)cc1`, for which the Potency was 0.953 µM (active).
Turning to `CCN(c1ncnc2c1cnn2-c1ccc(C)cc1)C1CCCCC1`, the Potency was 2.13 µM (active).
In the case of `Cc1ccc(CNC(=O)COc2ccc3c(c2)CCC3)cc1`, the “activity change, negative = inhibition” value was 3.72%.
As to `CC(=O)Nc1ccc(OC(=O)COc2ccc(Br)cc2)cc1`, the “activity change, negative = inhibition” value was -1.37%.
For the compound `CN(C)c1nnnn1-c1ccc(Cl)cc1`, the “activity change, negative = inhibition” value is -2.83%.
With `O=C(NC(=S)NC1CCCCC1)c1ccc(Cl)cc1`, the “activity change, negative = inhibition” value is -18.8%.
With `O=C(CCN1C(=O)c2ccccc2C1=O)NCCCn1ccnc1`, the “activity change, negative = inhibition” value was 0.843%.
`CCCc1cc(-c2nc(-c3ccc(C)cc3)cs2)ccn1`: the Potency was 23.9 µM (active).
Consider `C=CCn1c(SCC(=O)Nc2ccc(NC(C)=O)cc2)nc2sc(C)c(C)c2c1=O`, for which the “activity change, negative = inhibition” value was 4.96%.
Consider `COc1ccc(C(=O)Nc2ccnn2C2CCN(Cc3ccncc3)CC2)cc1`, for which the “activity change, negative = inhibition” value is -1.5%.
On to `N=c1oc2ccccc2cc1C(=O)NCc1ccccc1`, for which the Potency was 9.53 µM (active).
In the case of `CCN(CC)C(=O)CSc1ncnc2c1cnn2-c1ccccc1`, the Potency is 16.9 µM (active).
Take `Brc1cccc(-c2nnn3c2nc(NC2CCCCC2)c2ccccc23)c1`: the “activity change, negative = inhibition” value is -2.51%.
Consider `O=C(NCCN1CCOCC1)c1cccc(S(=O)(=O)Nc2ccc(F)cc2)c1`, for which the “activity change, negative = inhibition” value is 3.82%.
For the compound `Cc1ccc(C(=O)Nc2ccc(C)c(S(=O)(=O)N(C)C)c2)s1`, the Potency is 1.9 µM (active).
`Cc1ccc(-c2cc(C(=O)N/N=C/C=C/c3ccco3)c3ccccc3n2)cc1C`: the Potency is 1.07 µM (active).
For `CSc1cccc(NC(=O)CN2C(=O)CCc3cc(S(=O)(=O)N4CCCCC4)ccc32)c1`, the “activity change, negative = inhibition” value is -5.44%.
As for `COc1ccc(C(C#N)Nc2ccccc2C)cc1` (stereo unspecified), the “activity change, negative = inhibition” value was -19%.
Consider `CC(C)C(=O)Nc1c(O)c2ccccc2[nH]c1=O`, for which the “activity change, negative = inhibition” value was -1.52%.
Consider `Cc1cccc(N2CCN(C(=O)c3cnc(N4CCCC4)nc3C)CC2)c1C`, for which the “activity change, negative = inhibition” value is 2.04%.
For the compound `CN(C)c1ccnc2sc(C(=O)c3ccccc3)c(N)c12`, the Potency was 5.36 µM (active).
For `COc1ccc(S(=O)(=O)N2CCN(CC(=O)N3c4ccccc4CC3C)CC2)cc1OC` (stereo unspecified), the “activity change, negative = inhibition” value was -2.58%.
On to `O=C(NCCc1ccccc1)c1cnc2sc(N3CCCC3)nn2c1=O`, for which the “activity change, negative = inhibition” value was 0.37%.
On to `O=C(/C=C/c1ccc(N2CCOCC2)cc1)c1ccccc1`, for which the Potency was 0.953 µM (active).
In the case of `COc1ccc2c(CC(=O)OCC(=O)Nc3ccccc3[N+](=O)[O-])coc2c1`, the “activity change, negative = inhibition” value is -0.294%.
Turning to `CN(c1ccccc1)S(=O)(=O)c1cccc(NC(=O)Cc2c(F)cccc2Cl)c1`, the “activity change, negative = inhibition” value is -5.92%.
`COc1ccccc1CNS(=O)(=O)c1cc(C(=O)NCc2ccccn2)c(Cl)cc1Cl`: the “activity change, negative = inhibition” value was 1.54%.
Take `O=C(O/N=C(/c1ccccc1)c1ccncc1)c1ccccc1[N+](=O)[O-]`: the “activity change, negative = inhibition” value is -2.68%.
In the case of `COc1ccc(Cn2c(C(=O)O)c(CNCc3cccc(OC)c3)c3ccc(C)cc32)cc1`, the “activity change, negative = inhibition” value is 2.05%.
`Cc1ccc2c(=O)c(C(=O)c3ccc(F)cc3)cn(CC(=O)NC3CCCCC3)c2n1`: the “activity change, negative = inhibition” value is -0.59%.
Still for that read-out and setting: then `CC(C(=O)N1CCc2ccccc21)N(C)CC(=O)Nc1ccc(F)cc1` (stereo unspecified), with -1.04%; and `CN(C)C(=O)N1CCNCC1`, with 1.03%.
As to `Cc1ccc(C)c(Cn2c(C(=O)O)c(CNCc3cccs3)c3ccccc32)c1`, the “activity change, negative = inhibition” value was -3%.
Still for that read-out and setting: the result for `CN(Cc1ccccc1)c1ncnc2onc(-c3ccc(F)cc3)c12` reads -17.8%; that for `COc1cccc(CN2CCc3nc(SCC(=O)Nc4ccccc4)[nH]c(=O)c3C2)c1`, 2.41%.
